High-throughput results (PubChem)
A selection: hits, their analogues and other compounds. The true share with any hit is near 18%.
DT40 TDP1 no CPT: qHTS for Inhibitors of human tyrosyl-DNA phosphodiesterase 1 (TDP1): qHTS in cells in absence of CPT; DT40 Tdp1-/- hTDP1 cells, no CPT, ATP luminescence, 48 h; Potency, µM (doses to about 46.2 µM), without a hit: at the top dose activity change, negative = growth inhibition, hits mostly inhibitors; 420,000 compounds, 15% hits; AID 686978, 2013; also: nearly all actives have a fitted effect of over 55% in size
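Seeded 400 DT40-hTDP1 cells/well (vehicle DMSO, no 20 nM CPT); pinned compounds; ≥48 hr at 37 °C; CellTiter-Glo luminescence as viability measure.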
PLK1 PBD block: qHTS for Inhibitors of PLK1-PDB (polo-like kinase 1 - polo-box domain): Primary Screen; Serine/threonine-protein kinase PLK1 (Homo sapiens), P53350; Plk1 PBD binding of FITC phosphopeptide, fluorescence polarization; Potency, µM, for inactives: max response, negative = inhibition, hits mostly inhibitors; 360,000 compounds, 2.8% hits; also: series mostly up to about 57 µM; nearly all actives have a fitted effect of over 65% in size
DT40 TDP1 CPT: qHTS for Inhibitors of human tyrosyl-DNA phosphodiesterase 1 (TDP1): qHTS in cells in presence of CPT. 420,000 compounds, 12% hits. chicken DT40 Tdp1-/-;hTDP1 cells + 20 nM CPT, ATP luminescence, 48 h. Potency, µM (titrated, usually from 46.2 µM), inactives show at the highest dose activity change, negative = growth inhibition, most hits filed as inhibitors; also: nearly all actives have a fitted effect of over 55% in size
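Chicken DT40 Tdp1-/- cells stably complemented with human TDP1 were seeded at 400 cells/well in medium containing 20 nM camptothecin, exposed to pin-transferred compounds, and grown at 37 °C for at least 48 hr. Viability was read as ATP luminescence.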
TDP1 block: qHTS Assay for Inhibitors of Tyrosyl-DNA Phosphodiesterase (TDP1). Tyrosyl-DNA phosphodiesterase 1 (Homo sapiens), Q9NUW8. recombinant TDP1, AlphaScreen DNA substrate cleavage. Potency, µM (top dose mostly 130 µM), for the others: at the top dose activity change, negative = inhibition, usual class: inhibitors. 350,000 compounds, 0.28% hits; also: nearly all actives have a fitted effect of over 40% in size
Target sequence (Q9NUW8 whole entry, looked up): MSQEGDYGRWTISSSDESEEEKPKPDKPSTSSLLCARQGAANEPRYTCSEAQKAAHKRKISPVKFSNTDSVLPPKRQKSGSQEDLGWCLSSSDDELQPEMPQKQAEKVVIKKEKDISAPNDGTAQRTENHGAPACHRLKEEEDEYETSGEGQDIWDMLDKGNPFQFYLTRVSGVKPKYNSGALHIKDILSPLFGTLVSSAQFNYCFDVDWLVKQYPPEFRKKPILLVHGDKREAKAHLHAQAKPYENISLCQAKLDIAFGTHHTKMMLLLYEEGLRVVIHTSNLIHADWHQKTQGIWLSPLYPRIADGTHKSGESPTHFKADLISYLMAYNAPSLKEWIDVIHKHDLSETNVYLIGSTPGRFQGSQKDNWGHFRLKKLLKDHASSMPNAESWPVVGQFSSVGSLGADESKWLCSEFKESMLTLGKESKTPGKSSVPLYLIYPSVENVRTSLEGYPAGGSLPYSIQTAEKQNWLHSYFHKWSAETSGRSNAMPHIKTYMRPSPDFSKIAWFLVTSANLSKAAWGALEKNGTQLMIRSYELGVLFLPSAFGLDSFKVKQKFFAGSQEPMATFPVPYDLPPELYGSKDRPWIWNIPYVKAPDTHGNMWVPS
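E. coli-derived human Tdp1, 1 nM final. Cpd preinc 15 min RT; substrate 15 nM final, 5 min RT; AS bead mix 10 ug/ml final, 10 min RT. Signal loss = tyrosine-FITC cleavage. No-enzyme wells = max signal.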
VDR inh: Inhibitors of the vitamin D receptor (VDR): qHTS; VDR-SRC2-3 peptide fluorescence polarization, 2 h; Potency, µM, for inactives: max response, negative = inhibition, hits mostly inhibitors; 400,000 compounds, 0.93% hits; AID 504847, 2011
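Compounds are added to VDR with labelled SRC2-3 coactivator peptide and held 2 h at room temperature. Inhibition of the VDR–peptide interaction is then read as a change in fluorescence polarization.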
KAT2A inh: qHTS Assay for Inhibitors of GCN5L2; Histone acetyltransferase KAT2A (Homo sapiens), Q92830; GCN5L2 HAT assay, ThioGlo1 CoA-SH fluorescence; Potency, µM (top dose mostly 58.9 µM), for the others: top-dose activity change, negative = inhibition, usual class: inhibitors; 390,000 compounds, 0.21% hits; AID 504327, 2011
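Titration-based screen in which CoA formation is detected via maleimide probe ThioGlo1 (50uM) turning fluorescent on thiol reaction; substrates H3(1-25) 75uM and acetyl-CoA 70uM, GCN5L2 20nM, 20 min incubation at room temperature.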
* = called active by the depositor; u = inconclusive; x = no result shown; [ ] = dose if it differs, or a comment. Calls follow the shape of the dose curve; as a rule, active = well fitted curve in the direction sought with a large enough effect; inconclusive = small, poorly fitted or top-dose-only effect, or another doubt; inactive = no such curve, though single readings can be large; an effect the other way counts as inactive or inconclusive. % is scaled to controls: 0 for no effect and ±100 for the full control effect; potency is read from the fitted curve at half-maximal effect.

SMILES	DT40 TDP1 no CPT	PLK1 PBD block	DT40 TDP1 CPT	TDP1 block	VDR inh	KAT2A inh
C/C(=N\NC(=O)COc1ccccc1[N+](=O)[O-])c1cccc(NC(=O)c2ccncc2)c1	8.2µM*	-2.4%	u	-15.6%	5.6%	-3.3%
Cc1ccc(C(C)(C)NC(=O)C2CCC(=O)N(CC3CCCCC3)C2)cc1 (stereo not given)	1.4%	26.7µM*	u	2.2%	-25.4%	-6.0%
COC(=O)c1cc(S(=O)(=O)N(C)C2CCCCC2)c[nH]1	-3.7%	-3.5%	5.8%	-2.7%	-7.2%	-3.1%
CNc1cncc(-c2ccc(OCCCN(C)C)nc2)n1	4.9%	2.9%	-3.4%	x	x	x
Cc1ccccc1OCC(=O)Nc1ccc(C(=O)Nc2ccccc2C(=O)O)cc1	3.1%	-9.1%	-20.2%	3.8%	-12.4%	u
COc1ccc(C(=O)NCC2(N3CCN(C)CC3)CCCCC2)cc1	5.6%	x	1.5%	-3.6%	7.7%	-5.7%
CC(=NNC(=S)Nc1ccc(C)cc1)c1ccccn1	0.0184µM*	-9.2%	0.0184µM*	x	-26.2%	x
N#Cc1nc(Cc2cccc3ccccc23)oc1NCc1ccc(F)cc1	20.6µM*	-6.4%	u	6.2%	7.1%	-7.7%
CCN(CC(=O)Nc1c(F)cccc1F)C(=O)/C=C/c1ccc(Br)s1	-26.3%	-1.3%	u	-3.3%	-4.1%	-5.9%
COCCNC(=O)c1c(N)n(-c2cccc(C)c2)c2nc3ccccc3nc12	u	-0.7%	u	3.8%	1.4%	u
COc1cc(OC)c2c(-c3ccccc3)cc(=O)oc2c1C(CCN1CCCCC1)c1ccc(N(C)C)cc1 (stereo not given)	14.6µM*	-7.6%	10.3µM*	25.0%	-3.6%	22.7%
Cc1cc(C)c(NC(=O)CSc2nc3ccccc3nc2N2CCCCC2)c(C)c1	14.6µM*	x	7.31µM*	2.1%	2.9%	2.2%
Cc1cc(C)cc(NC(=O)c2cc(S(=O)(=O)NCc3ccco3)ccc2F)c1	11.2µM*	-13.4%	u	5.2%	7.4%	-11.3%
COc1ccc2c(c1)c(C(=O)N/N=C/c1ccc(Br)cc1)c(C)n2C	10.3µM*	1.3%	10.3µM*	x	-13.5%	0.6%
COc1ccc(NC(=O)C2CC(=O)N(c3ccccc3Cl)C2)c(OC)c1 (stereo not given)	-8.2%	-7.1%	-21.8%	2.1%	4.8%	-0.4%
CC1S/C(=N/N=C/c2ccco2)N(Cc2ccccc2)C1=O (stereo not given)	9.2µM*	-10.6%	u	0.0%	-4.3%	-9.1%
CCOC(=O)c1ccc(-n2c(=S)sc3c(=O)[nH]c(C)nc32)cc1	16.4µM*	5.32µM*	u	3.3%	50.1µM*	-29.4%
Cc1ccc(S(=O)(=O)N2CCCCCC2)cc1C(=O)Nc1cccnc1	-20.5%	2.0%	-21.9%	2.9%	-4.4%	-2.4%
CC(C)Cc1cc(C(=O)NCC2Cc3cc(F)cc(-c4ccccn4)c3O2)no1 (stereo not given)	-4.9%	x	11.1%[9.04 µM]	x	x	x
CCN1CCN(C(=O)c2ccc3c(c2)N(Cc2ccc(Cl)cc2)C(=O)c2ccccc2S3=O)CC1 (stereo not given)	u	x	u	6.9%	-6.8%	-4.5%
CCc1ccc(CNCc2ccc(OCC(O)CN(C)Cc3ccccc3)cc2)nc1 (stereo not given)	23.1µM*	-20.3%	16.4µM*	6.1%	-22.9%	-6.9%
COc1ccc(-c2cc3ccccc3n2CC(O)CNC(CO)(CO)CO)cc1 (stereo not given)	u	-0.6%	u	1.1%	-12.7%	-8.2%
O=C(NCc1ccccc1)C1Nc2ccc(OC(F)(F)F)cc2C2C=CCC12 (stereo not given)	u	-9.2%	23.1µM*	x	-17.7%	x
CCOc1ccc(NC(=O)Cn2c(=O)cc(C)c3c(C)nn(-c4cccc(Cl)c4C)c32)cc1	13µM*	x	25.9µM*	8.4%	7.5%	0.7%
COC(=O)C1=C(C)N(CCCC(=O)O)C(=O)NC1c1ccccc1OS(=O)(=O)c1ccccc1[N+](=O)[O-] (stereo not given)	1.1%	-21.4%	-9.2%	x	-4.1%	x
SMILES	DT40 TDP1 no CPT	PLK1 PBD block	DT40 TDP1 CPT	TDP1 block	VDR inh	KAT2A inh
CC(C)c1ccc(/C=C/C(=O)Nn2cnnc2)cc1	0.5%	x	1.5%	x	5.1%	x
O=C(O)c1ccccc1OC1=NS(=O)(=O)c2ccccc21	x	x	x	2.2%	x	x
CC(C)c1ccc2oc(=O)cc(CN3CCCCC3)c2c1	23.1µM*	-10.0%	29.1µM*	x	-8.9%	-0.6%
COc1cccc(C(O)c2nc(/C=C/c3ccc(C(F)(F)F)cc3)cs2)c1 (stereo not given)	u	-14.5%	u	x	x	x
O=c1c(O)cc(C2Oc3cc(O)cc(O)c3CC2O)cc2c(C3Oc4cc(O)cc(O)c4CC3O)cc(O)c(O)c12 (stereo not given)	3.26µM*	x	4.61µM*	x	3.55µM*	12.6µM*
Cc1ccc(C)c(Nc2ncnc3onc(C)c23)c1	u	x	u	2.1%	9.5%	-3.2%
CCOC(=O)/C=C/c1cc(F)c(S(=O)(=O)N2CCN(S(=O)(=O)c3ccc4c(c3)OCCO4)CC2)cc1F	x	x	x	1.0%	x	x
FC(F)(F)c1cc(CCN2CCNC[C@@H]2Cc2ccccc2)cc(C(F)(F)F)c1	u	-13.6%	20.6µM*	x	-4.6%	x
CCOc1cc(C)nc(NCc2ccccc2)n1	20.6µM*	-27.8%	23.1µM*	-0.7%	-3.4%	0.7%[0.501 µM]
Cc1noc(C)c1C(=O)N1CCC[C@@]2(CCN(Cc3cc(C(F)(F)F)cc(C(F)(F)F)c3)C2)C1	u	x	-8.5%	x	u	-0.9%
CCc1nnc(NC(=O)c2cc(Cl)ccn2)s1	2.59µM*	u	2.91µM*	x	-11.2%	-2.1%
Cc1ccc(N2CCN(C(=O)c3nn(C)c4c3CSc3ccccc3-4)CC2C)cc1 (stereo not given)	u	x	23.1µM*	8.6%	10.5%	-2.6%
CC1CCN(S(=O)(=O)c2ccc3nc(N4CCN(c5ccccc5F)CC4)ccc3c2)CC1	u	x	-13.6%	-2.6%	20.3%	-2.7%
